# PubChem BioAssay (NCI)
# The panel holds about 83,000 compounds, 20% with a hit somewhere; the sample as a whole holds those more often.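 Assay: single dose, 48 h. Readout: percent growth (0 = no net growth; negative = cell death). Active: <10.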 Active and inactive are the calls of the source.
# Tested on: NCI-H23 lung
# Experiment: NCI-60 one-dose screen, 48 h (100 = growth as untreated, 0 = no growth, -100 = all killed)
# Conditions: 10 µM
# Description: Growth inhibition of the NCI-H23 human Non-Small Cell Lung tumor cell line is measured as a screen for anti-cancer activity. Cells are grown in 96 well plates and exposed to the test compound for 48 hours. Compounds are tested at a single concentration, which is 10^-5 M for most compounds. The reported endpoint is percent growth (GI% or GIPRCNT), where numbers from 0 - 100% represent growth inhibition, and numbers from -100% - 0 represent cell death. For example, a value of 40 represents 60% growth inhibition. A value of 0 means no net growth occurred over the course of the experiment. A value of -40 indicates 40% of cells at the beginning of the experiment died by the end of the experiment. A value of -100 means all cells are dead at the end of the experiment.
# NCI-60 Human Tumor Cell Lines Screen was performed using the standard one-dose NCI protocol, which is described in more detail at https://dtp.cancer.gov/discovery_development/nci-60/default.htm.
# Compounds with GIPRCNT values below 10 were considered active. Activity score was based on GIPRCNT using the following formula: […]
# Score is 0 for GIPRCNT values of 100 or above, 50 for GIPRCNT values of 0, and 100 for GIPRCNT values of -100.
row,Structure (SMILES),growth
1,c1ccc(CN2COc3c(ccc4c3OCN(Cc3ccccc3)C4)C2)cc1,29.9% (inactive)
2,NC(CSC(c1ccccc1)(c1ccccc1)c1ccccc1)C(=O)O (stereo not given),61.3% (inactive)
3,Nc1ccccc1SC(CC(=O)c1ccccc1)c1c(Cl)cccc1Cl (stereo not given),76.1% (inactive)
4,CC(=O)NCc1cc(C)c(C)cc1C,102% (inactive)
5,CC(=O)c1ccc2c(ccc3ccccc32)c1,102% (inactive)
6,COc1cc2c3c(n(C)c(=O)c2cc1OC)-c1cc2c(cc1C3=O)OCO2,71.9% (inactive)
7,COc1cc([C@@H]2c3cc4c(cc3[C@H](O)[C@H]3COC(=O)[C@H]23)OCO4)cc(OC)c1OC,13.1% (inactive)
8,CN(C)C(=O)Oc1cccc([N+](C)(C)C)c1,109% (inactive)
9,CCC(C#N)(CC)c1ccccc1,99.5% (inactive)
10,CC(C)=CC(=O)OC(=O)C=C(C)C,117% (inactive)
11,CCN(CC)C(=O)/C=C(/C)c1ccccc1,96.5% (inactive)
12,O=C(O)CCCc1ccccc1,103% (inactive)
13,CN(C)c1ccc(CNC(C(=O)c2ccccc2)c2ccccc2)cc1 (stereo not given),98.5% (inactive)
14,COc1ccc2c(c1)CCc1c-2n[nH]c1-c1[nH]nc2c1CCc1cc(OC)ccc1-2,75.4% (inactive)
15,CCCCC(=O)c1ccc(OC)cc1,99.7% (inactive)
16,N=c1c(C(=O)OCc2ccccc2)ncc(CCl)n1O,100% (inactive)
17,S=c1nn[nH]c2ccccc12,99.6% (inactive)
18,COC1=CC(=O)c2nc(Cl)ccc2C1=O,-15.2% (active)
19,CCOC(=O)c1[nH]c(C)c(C(C)=O)c1C,94.2% (inactive)
20,O=C(CCl)N1CCN(C/C=C/c2ccccc2)CC1,101% (inactive)

row,Structure (SMILES),growth
1,COc1ccc(C2OC(N)=C(O)C2=O)cc1OC (stereo not given),102% (inactive)
2,O=C(NN=C1CCCCC1)C(=O)NN=C1CCCCC1,105% (inactive)
3,C#CC(C(C)C)N(CCO)CCCC (stereo not given),120% (inactive)
4,COCCOC(=O)c1ccc(C(C)C)cc1,102% (inactive)
5,CC(=O)c1cc2c(cc1F)C(C)(C)CCC2(C)C,90.6% (inactive)
6,O=c1cc2oc3cc(O)c(O)cc3c(-c3ccccc3O)c-2cc1O,82.4% (inactive)
7,COc1cccc(/C=N/NC(=S)NC2CC3CCC2C3)c1O (stereo not given),71% (inactive)
8,CN(C)c1ccc(S(=O)(=O)O)cc1,103% (inactive)
9,COc1ccc(C2(O)CCCCC2)cc1,97.9% (inactive)
10,CCOC(=O)c1ccc(Nc2sc(C(=O)c3cccc([N+](=O)[O-])c3)c(N)c2C#N)cc1,34.2% (inactive)
11,CSc1[nH]c(=O)ncc1F,101% (inactive)
12,CSC[C@H](NC(=O)COc1cccc2cnccc12)C(=O)NC(Cc1ccccc1)C(O)C(=O)N1CSC[C@H]1C(=O)NC(C)(C)C (stereo not given in full),106% (inactive)
13,C#CC(C)(O)c1ccc(Cl)cc1 (stereo not given),92.4% (inactive)
14,CC(=O)c1ccc(N=C(C#N)C2=C(O)c3ccccc3C2=O)cc1,104% (inactive)
15,C[N+](C)(C)C(=O)c1ccccc1,99.5% (inactive)
16,CC1CCCCN1C(=S)Nc1ccc(S(=O)(=O)N2CCCCC2)cc1 (stereo not given),104% (inactive)
17,COc1cc(C2c3cc4c(cc3C3OC(=O)C2C3CO)OCO4)cc(OC)c1OC (stereo not given),14.7% (inactive)
18,C=CC[N+](C)(C)C,103% (inactive)
19,CCOC(=O)/C(C#N)=C/c1cccc(C)c1,99.5% (inactive)
20,CCCCC/C=N/Nc1nc(C)cc(=O)[nH]1,98.7% (inactive)
